These results are taken from PubChem BioAssay (NCATS).

Records with an inconclusive call do not appear. Unmarked numbers belong to inactive results. Active and inactive are the calls of the source. The call rests on the fitted dose curve; in most records, active means well fitted cell-killing curve with a large enough effect; inconclusive means small, poorly fitted or top-dose-only effect, or effect the other way; inactive means no such curve, though single readings can be large or run the other way.

A short description of assay [1]: Quantitative High-Throughput drug screen in 47 multiple myeloma cell lines against the NCATS MIPE library collection: L363_DSMZ cell viability assay (AID 1918984). Further: nearly all actives have a fitted effect of over 40% in size. Put shortly:
(§1)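 500 cells/well; MIPE 4.0 drugs pin-transferred; 48 h, 37C, 5% CO2. CellTiter-Glo, 5 min RT, luminescence. Controls: DMSO 100%, media 0%.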

The nature of assay [2]: Quantitative High-Throughput drug screen in 47 multiple myeloma cell lines against the NCATS MIPE library collection: KMS34_JCRB cell viability assay (AID 1918985). Further: nearly all actives have a fitted effect of over 40% in size. The method, boiled down: as §1
Assay [3] in a line: Quantitative High-Throughput drug screen in 47 multiple myeloma cell lines against the NCATS MIPE library collection: OCIMY7_PLB cell viability assay (AID 1918987). Further: nearly all actives have a fitted effect of over 65% in size. Put shortly: as §1
Assay [4] is described as follows: Quantitative High-Throughput drug screen in 47 multiple myeloma cell lines against the NCATS MIPE library collection: OCIMY5_PLB cell viability assay (AID 1918988). Further: nearly all actives have a fitted effect of over 65% in size. Put shortly: as §1
Assay [5] can be described thus: Quantitative High-Throughput drug screen in 47 multiple myeloma cell lines against the NCATS MIPE library collection: OPM1_PLB cell viability assay (AID 1918989). Further: nearly all actives have a fitted effect of over 40% in size. Put shortly:
as §1

Assay [6] can be described thus: Quantitative High-Throughput drug screen in 47 multiple myeloma cell lines against the NCATS MIPE library collection: U266_ATCC cell viability assay (AID 1919864). Further: nearly all actives have a fitted effect of over 35% in size. Put shortly: as §1
A short description of assay [7]: Quantitative High-Throughput drug screen in 47 multiple myeloma cell lines against the NCATS MIPE library collection: XG6_PLB cell viability assay (AID 1919865). Further: nearly all actives have a fitted effect of over 40% in size. The method, boiled down:
as §1

A short description of assay [8]: Quantitative High-Throughput drug screen in 47 multiple myeloma cell lines against the NCATS MIPE library collection: XG1_PLB cell viability assay (AID 1919866). Further: nearly all actives have a fitted effect of over 35% in size. The method, boiled down:
as §1

Assay [9] is described as follows: Quantitative High-Throughput drug screen in 47 multiple myeloma cell lines against the NCATS MIPE library collection: VP6_DJ cell viability assay (AID 1919867). Further: nearly all actives have a fitted effect of over 40% in size. The method, boiled down: as §1
Assay [10] is described as follows: Quantitative High-Throughput drug screen in 47 multiple myeloma cell lines against the NCATS MIPE library collection: SKMM1_PLB cell viability assay (AID 1919863). Further: nearly all actives have a fitted effect of over 35% in size. On viability: series mostly up to about 46 µM. Particulars: SKMM1 myeloma viability, CellTiter-Glo ATP, 48 h; viability: stronger effect = lower value. Put shortly: as §1
In general terms: ATP-based viability assays read luminescence as a measure of living cells.

The viability is a read-out of living cells in per cent, often relative to untreated cells.
Potency means the concentration at half of the fitted maximal effect.

With `Nc1nc2c(ncn2COC(CO)CO)c(=O)[nH]1`, the Potency in [1] was 20.9 µM (active); in assay [2], 23.5 µM (active); in assay [3], 2.64 µM (active); in [4], 20.9 µM (active); in assay [5] it was 16.6 µM (active); in assay [6] it was 23.5 µM (active). The Potency was 20.9 µM (active) in [7], 23.5 µM (active) in [8] and 18.7 µM (active) in assay [9].

On to `COc1ccc2c(c1)c(CC(=O)O)c(C)n2C(=O)c1ccc(Cl)cc1`, for which the Potency in assay [1] is 18.7 µM (active); in [3], 13.2 µM (active); in [6], 18.7 µM (active); in assay [7], 18.7 µM (active); in assay [8], 5.26 µM (active); in assay [9], 20.9 µM (active). For the same compound, the Potency entry in [2] and in assay [5] was “inactive” throughout.

For the compound `CN(C)CCC=C1c2ccccc2C=Cc2ccccc21`, the Potency entry in assay [2] is “inactive”. Also, the Potency was 14.8 µM (active) in [3], 14.8 µM (active) in [4] and 18.7 µM (active) in assay [5].

Turning to `COc1cc2nc(N3CCN(C(=O)C4COc5ccccc5O4)CC3)nc(N)c2cc1OC` (stereo unspecified), in [2], the Potency result was “inactive”. Moreover, the Potency in assay [3] was 18.7 µM (active); in [5], 18.7 µM (active); in assay [7], 20.9 µM (active); in assay [8], 29.6 µM (active).

As to `CC(CCc1ccc(O)cc1)NCCc1ccc(O)c(O)c1` (stereo unspecified), the Potency in [2] was 9.35 µM (active); in assay [3], 16.6 µM (active); in [4], 20.9 µM (active); in [5] it was 26.4 µM (active); in [10] it was 18.7 µM (active); in assay [6], 23.5 µM (active). Further, the figures for the Potency in assay [8] and in [9] were 23.5 µM (active) and 16.6 µM (active), respectively.

With `CS(=O)(=O)CCNCc1ccc(-c2ccc3ncnc(Nc4ccc(OCc5cccc(F)c5)c(Cl)c4)c3c2)o1`, the Potency in assay [2] is 29.6 µM (active); in assay [3], 0.0833 µM (active); in assay [4] it was 0.0743 µM (active); in assay [5], 6.62 µM (active); in [6], 5.9 µM (active); in assay [7], 0.001 µM (active). Moreover, the values for the Potency in assay [8] and in assay [9] were 0.0187 µM (active) and 1.66 µM (active), respectively.

Regarding `COC(=O)Nc1nc2ccc(C(=O)c3cccs3)cc2[nH]1`, the Potency in assay [2] is 0.0026 µM (active); in [4], 0.0021 µM (active); in assay [5], 0.0132 µM (active).

With `N[C@@H](Cc1c[nH]c2ccc(O)cc12)C(=O)O`, the Potency result in [2], in assay [3], in [4], in [5] and in assay [8] was “inactive” each time. In [10], the viability was 109%. The Potency in assay [9] is 16.6 µM (active).

Turning to `CC1COc2c(N3CCN(C)CC3)c(F)cc3c(=O)c(C(=O)O)cn1c23` (stereo unspecified), the Potency entry in [2], in assay [3], in assay [5], in assay [6], in assay [8] and in assay [9] was “inactive” in each case.

For `Cc1cn([C@H]2C[C@H](N=[N+]=[N-])[C@@H](CO)O2)c(=O)[nH]c1=O`, the Potency entry in assay [2] is “inactive”. The Potency in [3] is 16.6 µM (active); in assay [5], 29.6 µM (active); in assay [6], 16.6 µM (active); in [8], 16.6 µM (active).

For the compound `OCCN1CCN(CCCN2c3ccccc3Sc3ccc(C(F)(F)F)cc32)CC1`, the Potency was 7.43 µM (active) in assay [1]; 20.9 µM (active) in assay [4]; 20.9 µM (active) in [5]; 23.5 µM (active) in assay [7]; 20.9 µM (active) in assay [8]; 16.6 µM (active) in assay [9].

For `CCCCc1oc2ccccc2c1C(=O)c1cc(I)c(OCCN(CC)CC)c(I)c1`, the Potency was 11.8 µM (active) in assay [2]; 18.7 µM (active) in assay [3]; 16.6 µM (active) in assay [4]; 18.7 µM (active) in assay [5]; 3.72 µM (active) in [6]; 13.2 µM (active) in assay [7]. Also, the Potency in [8] was 10.5 µM (active); in assay [9], 14.8 µM (active).

With `O=C(c1ccc(F)cc1)C1CCN(CCn2c(=O)[nH]c3ccccc3c2=O)CC1`, the Potency result in [2], in [3], in [5] and in assay [7] was “inactive” each time. Also, the figures for the Potency in [4] and in [6] were 26.4 µM (active) and 4.69 µM (active), respectively.

For `Cc1cn([C@H]2C=C[C@@H](CO)O2)c(=O)[nH]c1=O`, the Potency result in [1], in assay [2], in assay [5], in assay [6], in assay [8] and in [9] was “inactive” each time. Besides, in [7], the Potency was 3.82 µM (active).

For the compound `Cc1cc(C(C)(C)C)cc(C)c1CC1=NCCN1`, the Potency result in assay [2], in [3], in [5], in [6] and in [8] was “inactive” each time. The viability in assay [10] is 116%.
